Laboratory results taken from PubChem BioAssay AID1240 (Sanford-Burnham Center for Chemical Genomics, 2008).
Among all 50,000 compounds or so, about 800 (1.6%) showed an effect of 50% or more. For the sample, strong results were picked, then their nearest neighbours and some compounds at random.

target: Bcl-2-like protein 10 (Homo sapiens) (UniProt Q9HD36); test: Phenotype converters, Bcl-B/TR3 peptide binding displacement, primary biochemical FP (AID 1240); settings: GST-Bcl-B / FITC-TR3 peptide fluorescence polarization; stronger effect = higher value; compound at 3.75 mg/L;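 note: 0% = Bcl-B with tracer peptide and DMSO and 100% = tracer peptide lacking Bcl-B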
Sequence (Q9HD36 whole entry, looked up): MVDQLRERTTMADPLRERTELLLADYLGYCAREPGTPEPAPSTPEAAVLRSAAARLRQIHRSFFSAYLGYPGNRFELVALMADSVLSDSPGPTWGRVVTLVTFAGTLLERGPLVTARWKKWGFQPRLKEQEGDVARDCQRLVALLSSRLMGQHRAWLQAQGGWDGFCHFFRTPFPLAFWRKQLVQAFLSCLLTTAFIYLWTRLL

| Compound | displacement [%] |
| --- | --- |
| COc1ccc(C2=NN(C(=O)CCC(=O)O)C(c3ccccc3F)C2)cc1 (centres undefined) | 12.3 |
| O=c1[nH]c(=O)n(-c2ccccc2Cl)c(O)c1C=NCCCn1ccnc1 | 11.5 |
| O=C(O)CCN1C(=O)/C(=C\c2ccc3c(c2)OCO3)SC1=S | -2.7 |
| Cc1ccc2c(c1)NC(c1ccc(C)o1)C1=C(CC(C)(C)CC1=O)N2 (centres undefined) | 88.5 |
| Cc1cc(C)cc(-n2c(O)c(/C=C3\C=Nc4ccccc43)c(=O)[nH]c2=O)c1 | 71.2 |
| CC(C)C1=NN2C(=N)/C(=C/c3ccc(Sc4ccc(Cl)cc4)o3)C(=O)N=C2S1 | -18.4 |
| Cn1cc(/C=C/c2nc3ccccc3c(=O)n2Cc2ccccc2)c2ccccc21 | 136 |
| O=C(CSc1nc2ccccc2o1)NCc1ccco1 | -19.3 |
| O=C(c1cccc(F)c1)N1CCN(C(=O)c2cccc(Cl)c2)CC1 | -18.6 |
| COc1ccc(/C=c2/sc3nc(-c4ccc(C(C)(C)C)cc4)nn3c2=O)cc1 | 11.3 |
| CCOc1ccc(-c2cc(C(=O)NN)c3ccccc3n2)cc1 | -18 |
| COc1ccc(C(=O)N2CCN(Cc3cccc4ccccc34)CC2)cc1OC | -5.2 |
| COC(=O)C1=C(C)NC2=C(C(=O)c3ccccc32)C1c1ccc(-c2ccc([N+](=O)[O-])cc2Br)o1 (centres undefined) | 46.9 |
| O=C1OC(c2cccs2)=N/C1=C\c1cccc(Cl)c1Cl | 29.5 |
| Cc1ccc(C2/C(=C(\O)c3ccccc3)C(=O)C(=O)N2CCCC(=O)O)cc1 (centres undefined) | 1.4 |
| COCCNC(=O)c1nn2c(C(F)(F)F)cc(-c3ccc(OC)c(OC)c3)nc2c1Cl | 155 |
| O=C1CC(N2CCC(O)CC2)C(=O)N1c1ccc(Cl)cc1 (centres undefined) | -4.9 |
| COc1ccc(CN2CCN(C(=O)c3ccc(F)cc3)CC2)cc1Br | 8.4 |
| O=C(NCC1CCCO1)c1ccc(F)c2ccccc12 (centres undefined) | -13.5 |
| N#Cc1c(/N=C/c2cc([N+](=O)[O-])c(N3CCOCC3)cc2N2CCOCC2)sc2c1CCCC2 | 14.5 |
| O=C(NC(=S)Nc1ccc2oc(-c3ccccc3)nc2c1)c1ccccc1 | -10.6 |
| CCOC(=O)C1=C(C)N=c2s/c(=C\c3ccc(NC(C)=O)cc3)c(=O)n2C1c1ccc(OC)cc1 (centres undefined) | 116 |
| CN1CCN(c2ccc3c4c(cccc24)C(=O)N(CCO)C3=O)CC1 | 155 |
| Cc1cccc(NC(=O)CCCN2C(=O)c3cccc4cccc(c34)C2=O)n1 | 0.6 |
| COc1cc(C(=O)Nc2nc3ccc4ccccc4c3s2)cc(OC)c1OC | 6.6 |
| CCOC(=O)C1=C(O)/C(=C/c2cccnc2)SC1=Nc1ccc(C)cc1 | 14.8 |

| Compound | displacement [%] |
| --- | --- |
| Cc1ccsc1/C=C1\SC(N2CCN(C)CC2)=NC1=O | 3 |
| COc1cc2nc(-c3ccc(Oc4ccc([N+](=O)[O-])cc4)cc3)oc(=O)c2cc1OC | 10.6 |
| CCN1C(=O)/C(=C\c2ccc(Br)cc2)SC1=S | 7.1 |
| O=C1C2=C(Nc3ccccc3SC2c2ccc3c(c2)OCO3)c2ccccc21 (centres undefined) | -16.3 |
| COc1ccc(N(CC(=O)NC2CCCCC2)S(=O)(=O)c2ccccc2)cc1Cl | 7.2 |
| COc1cc(OC)c([N+](=O)[O-])cc1/C=C1\C=C(c2ccc(Br)cc2)OC1=O | 49.1 |
| O=C(NC(=S)NC1CCSC1=O)c1ccco1 (centres undefined) | 1 |
| COc1ccc(/C=C/C(=O)/C=C/c2ccc(N(C)C)cc2)cc1 | -3 |
| O=C(NC1CCCCCC1)c1cccc(Cl)c1 | 4.5 |
| COc1ccc(N=C2NC(=O)/C(=C/c3ccc(Cl)cc3)S2)cc1 | 10.7 |
| O=C1c2ccc3c4c(ccc(c24)C(=O)N1Cc1ccco1)CC3 | 9.5 |
| COc1ccc(C(=O)CC(Nc2ccc([N+](=O)[O-])cc2)c2ccc(Cl)cc2)cc1 (centres undefined) | -4.2 |
| COc1ccc(OC)c(/C=C2\SC(=S)N(c3ccccc3C)C2=O)c1 | 158 |
| COc1ccc2c(c1OC)C(=O)N(c1cccc(Cl)c1)C2=O | -23.7 |
| CC(=O)c1cc(F)c(N2CCN(C(=O)c3ccccc3Br)CC2)cc1C | -5.4 |
| CC(=O)NC1=NC(=O)/C(=C\c2ccc(C(C)C)cc2)S1 | -10.2 |
| CCc1ccc(OCC(=O)Nc2ccc(-c3nc4cc(C)c(C)cc4o3)c(O)c2)cc1 | 118 |
| O=C(CN(c1cccc([N+](=O)[O-])c1)S(=O)(=O)c1ccccc1)NCC1CCCO1 (centres undefined) | -4.4 |
| c1ccc(-c2nc(N3CCOCC3)nc3ccccc23)cc1 | -1.9 |
| CCN(CC)C(=O)Cc1ccc2c3c(cccc13)CC2 | 12.7 |
| Cc1ccc(C(=O)COc2cc(OCC(=O)c3ccc(C)cc3)c3c(C)cc(=O)oc3c2)cc1 | 10 |
| COc1ccc(C2=C/C(=C/c3ccc(OC)c(Br)c3)C(=O)O2)cc1 | 11 |
| CSc1nc(-c2ccccc2)nc2[nH]ccc(=O)c12 | 110 |
| O=C(COc1ccccc1[N+](=O)[O-])Nc1ccc(-c2nc3ccccc3o2)cc1 | -1.3 |
| O=C(c1cccc(F)c1)N1CCN(c2ccc(F)cc2)CC1 | -11.6 |
| C=COCCNC(=O)C(=O)Nc1ccc(F)cc1 | 5 |

| Compound | displacement [%] |
| --- | --- |
| COc1ccc(C(=O)N2CCN(c3cccc(C)c3C)CC2)cc1OC | 2.4 |
| O=C(c1ccccc1)c1ccc(N=Cc2ccc([N+](=O)[O-])s2)cc1 | 8.8 |
| COc1cc(/C=C/C(=O)c2ccc(C)cc2)cc(OC)c1OC | 1.6 |
| CN1CCN(Cc2c(O)ccc3c4c(c(=O)oc23)CCC4)CC1 | -0.5 |
| O=C(O)CCCCCN1C(=O)C(=O)/C(=C(/O)c2ccccc2)C1c1cccc(F)c1 (centres undefined) | -11.9 |
| CCCC1=NN2C(=N)/C(=C/c3ccc(-c4ccc(F)cc4)o3)C(=O)N=C2S1 | 135 |
| Cc1cc(-c2ccc(C=C3C(=O)NC(=S)NC3=O)o2)c([N+](=O)[O-])cc1C | 26.1 |
| O=C(O)CSc1nnc(-c2ccco2)n1-c1ccccc1 | 0.4 |
| CCOC(=O)C1=C(C)N=c2s/c(=C\c3ccco3)c(=O)n2C1c1cccc(OC)c1 (centres undefined) | -25.3 |
| CCC(=O)Nc1ccc(O)c(-c2nc3cc(C)c(C)cc3o2)c1 | -7 |
| O=C1NC(=Nc2cccnc2)S/C1=C\c1ccc(F)cc1 | 3.5 |
| Cc1cccc(OCC(=O)Nc2ccc(C)c(C)c2)c1 | -13.9 |
| Cc1ccc2c(c1)C1C=CCC1C(c1ccc([N+](=O)[O-])cc1)N2 (centres undefined) | 12.2 |
| CCOc1ccc(C(=O)Nc2cccc3nsnc23)cc1Br | 78.2 |
| O=C1/C(=C/C=C/c2ccccc2)SC(=S)N1Cc1ccco1 | 99.7 |
| COc1ccc(C2=C/C(=C/c3ccc(Cl)cc3)C(=O)O2)cc1 | -4.1 |
| O=C1NC(=O)N(c2ccc(Cl)cc2)C(=O)/C1=C/c1ccc(F)cc1 | 8.2 |
| COc1ccc(/C=C2\NC(=S)N(c3ccccc3)C2=O)cc1OC | 41.7 |
| COc1ccc(C/C(N)=N/OC(=O)c2ccccc2Cl)cc1 | -0.1 |
| O=C(Oc1ccc(Br)cc1C(=S)N1CCOCC1)c1ccc([N+](=O)[O-])cc1 | 7.3 |
| O=C(CSc1ccc(Cl)cc1)NCCc1ccc(F)cc1 | -8.3 |
| COc1cc(C)nc(Nc2nc(C)c3ccc(C)cc3n2)n1 | 13.2 |
| COc1ccc(C2=N/C(=C\N(C)C)C(=O)O2)cc1 | -9 |
| COc1cc(/C=N\n2nnnc2N)ccc1OCc1ccc(F)cc1 | 10.6 |
| CC1CCc2c(nc3ccccc3c2C(=O)O)C1 (centres undefined) | -14.7 |
| CCC1=NN(C(=O)c2ccncc2)C(O)(c2ccc(Br)cc2)C1 (centres undefined) | 10.2 |

| Compound | displacement [%] |
| --- | --- |
| COC(=O)c1ccc(N2C(=O)c3cccc([N+](=O)[O-])c3C2=O)cc1 | -0.7 |
| O=C(NCCC(c1ccccc1)c1ccccc1)C(F)(F)F | -1.5 |
| Cc1cc(Cl)ccc1NS(=O)(=O)c1cccc([N+](=O)[O-])c1 | -1.2 |
| CCN1CCc2c(sc(NC(=O)Nc3ccc(Cl)c(Cl)c3)c2C(N)=O)C1 | 111 |
| COc1cccc(/C=N/Nc2nc(-c3ccc(C)cc3)nc3ccccc23)c1O | 3.4 |
| O=c1c2c(nc3cc(-c4cccc(F)c4)[nH]n13)CCS2 | 9.2 |
| C#CCn1cc(/C=C2\C(=O)NC(=O)N(c3ccc(Cl)cc3)C2=O)c2ccccc21 | 37.5 |
| Cc1cc(C)c2oc(-c3cccc(NC(=O)COc4ccccc4[N+](=O)[O-])c3)nc2c1 | -24.2 |
| C=CCOc1ccc(/C=C2\C(=O)C(C(=O)OC)=C(C)N2c2ccc(F)cc2)cc1 | 127 |
| Cc1ccc(-c2csc(/C(C#N)=C/c3sccc3C)n2)c(C)c1 | 69.3 |
| Cc1ccc([N+](=O)[O-])cc1-c1ccc(/C=C2\C(=O)NC(=O)N(c3ccc(Cl)cc3)C2=O)o1 | 6.8 |
| O=C(/C=C\c1ccc(-c2cc(Cl)ccc2Cl)o1)c1ccccc1 | 24.9 |
| O=C(CSCc1ccccc1)Nc1nnc(/C=C/c2ccccc2)s1 | 39.9 |
| N#C/C(=C/c1ccco1)c1nc(-c2cc3ccccc3oc2=O)cs1 | -1.2 |
| COc1ccc(C2=N/C(=C/c3ccccc3F)C(=O)N2c2ccccc2)cc1 | 125 |
| C=CCn1c(=S)[nH]c2sc3c(c2c1=O)CCc1ccccc1-3 | -4.7 |
| Cc1oc2c(CN3CC4(C)CC3CC(C)(C)C4)c(O)ccc2c(=O)c1-c1nc2ccccc2s1 (centres undefined) | 11.2 |
| COc1ccc(C(=O)/C=C/c2ccc(/C=C/C(=O)c3ccc(OC)cc3)cc2)cc1 | 19.1 |
| Cc1ccsc1/C=C(\C#N)c1nc(-c2cc3cc(Br)ccc3oc2=O)cs1 | -10.8 |
| COc1ccccc1-n1cnc2cc(NC(C)=O)ccc21 | 14.7 |
| O=C(Cc1ccc(Cl)cc1)NNC(=O)C1CCCO1 (centres undefined) | 2.5 |
| O=C(Oc1cccc(-c2cnc3ccccc3n2)c1)c1cccc(S(=O)(=O)N2CCOCC2)c1 | 225 |
| COc1ccccc1N=Cc1c(O)c(C(=O)Nc2ccccc2)cc2ccccc12 | 105 |
| COC(=O)C1=C(C)N(c2ccccc2)/C(=C\c2ccc(OCC(=O)Nc3ccccc3OC)cc2)C1=O | 55.5 |
| COc1ccc(Cl)cc1NC(=O)C1=C(C)NC(=O)NC1c1cccc2ccccc12 (centres undefined) | 15.4 |
| Cc1ccccc1NC(=O)c1c(NC(=O)c2ccccc2Br)sc2c1CCCCC2 | 76.6 |
